Assay results: PubChem BioAssay (NCATS)
Records with an inconclusive call do not appear. Entries that show only a call come without a potency. A number with no mark means an inactive call. Active and inactive are the calls of the source. Calls follow the shape of the dose curve; as a rule, active = well fitted inhibition curve with a large enough effect; inconclusive = small, poorly fitted or top-dose-only effect; inactive = flat fitted curve, though single readings scatter.

The compounds below were run against Glutathione peroxidase 1 (Homo sapiens) (UniProt P07203) (assay: Primary qHTS Assay for Inhibitors of Recombinant Selenoprotein Glutathione Peroxidase 1 (GPX1) (AID 1845191; also: nearly all actives have a fitted effect of over 65% in size)). Settings: recombinant GPX1, GR-coupled NADPH fluorescence, 15 min; series mostly up to 48.8 µM; activity, negative = inhibition: at the top concentration.
In short: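 NADPH consumption tracked by fluorescence at 340/450 nm between t=0 and t=15 min, room temperature. Final mix: 10 nM GPX1, 100 nM glutathione reductase, 1 mM GSH, 0.5 mM NADPH, 0.5 mM cumene hydroperoxide, 0.01% BSA; 30 min compound–enzyme preincubation.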
Potency is read from the fitted curve at half-maximal effect.

Sequence of Glutathione peroxidase 1 (Homo sapiens) (P07203 whole entry, looked up): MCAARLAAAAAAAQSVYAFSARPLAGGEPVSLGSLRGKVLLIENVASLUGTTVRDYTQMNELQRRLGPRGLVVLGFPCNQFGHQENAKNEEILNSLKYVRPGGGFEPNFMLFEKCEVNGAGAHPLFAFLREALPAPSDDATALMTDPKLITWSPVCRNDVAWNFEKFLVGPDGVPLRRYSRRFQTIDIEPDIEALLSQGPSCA

| SMILES | Potency | outcome | activity, negative = inhibition [%] |
| --- | --- | --- | --- |
| CC(=O)OCC1=C(C(=O)O)N2C(=O)[C@@H](NC(=O)[C@H](N)c3ccccc3)[C@H]2SC1 | 10.1 µM (active) | – | – |
| CC(=O)OC[C@H]1O[C@@H](n2cnc(N)nc2=O)[C@H](OC(C)=O)[C@@H]1OC(C)=O | – | inactive | – |
| COc1ccc(CNc2nc(N3CCC[C@H]3CO)ncc2C(=O)NCc2ncccn2)cc1Cl | – | inactive | – |
| O=S1(=O)CCN(CN2CCS(=O)(=O)NC2)CN1 | – | – | 1.25 |
| C[N+](C)(C)C1CCC(CC2CCC([N+](C)(C)C)CC2)CC1 (stereo not drawn) | – | inactive | – |
| CC(NC(=O)c1ccccc1N=Cc1c(O)ccc2ccccc12)c1ccccc1 (stereo not drawn) | inactive | – | – |
| CCN1CCN(C(c2ccc(C)cc2)c2sc3nc(-c4ccco4)nn3c2O)CC1 (stereo not drawn) | – | inactive | – |
| C[C@](C#N)(COc1cc(C#N)ccc1C(F)(F)F)NC(=O)c1ccc(SC(F)(F)F)cc1 | – | – | -10.4 |
| CCc1nc2c(sc3nc4c(cc32)COC(C)(C)C4)c(=O)n1Cc1ccco1 | – | – | -14.7 |
| CCC(C)C(NC(=O)C(Cc1ccc(O)cc1)NC(=O)C(NC(=O)C(CCCN=C(N)N)NC(=O)C(N)CC(=O)O)C(C)C)C(=O)NC(Cc1cnc[nH]1)C(=O)N1CCCC1C(=O)NC(Cc1ccccc1)C(=O)O (stereo not drawn) | – | – | -6.96 |
| Cn1c(=O)oc2ccc(C(=O)N[C@H](C3CCNCC3)C3CC(O)C3)cc21 (stereo partly drawn) | – | inactive | – |
| C=C1/C(=C/C=C2\CCC[C@]3(C)[C@@H]([C@H](C)CCCC(C)(C)O)CC[C@@H]23)C[C@@H](O)[C@@H](OCCCO)[C@@H]1O | – | inactive | – |
| CC(C)c1c(-c2cnn(C(C)(C)C)c2)nc2c(C#N)c[nH]n2c1=O | – | inactive | – |
